Compound activity as filed in PubChem.
Rows were chosen to be rich in hits. Some 8.3% of all compounds tested hit in one or more screens of this group.
Lassa entry inh – qHTS for Inhibitors of binding or entry into cells for Lassa Virus | Lassa virus pseudotype entry inhibition, cell reporter | 300,000 compounds, 1.2% hits | Potency, µM (top dose mostly 37.9 µM), without a hit: top-dose activity change, negative = inhibition, most hits filed as inhibitors; calls by dose curve; tested in HEK293 cells; further: potency means the concentration at half of the fitted maximal effect; nearly all actives have a fitted effect of over 50% in size
HCMV antiviral – qHTS Assay for inhibitors of the human cytomegalovirus (HCMV); HFF cells, HCMV-luciferase reporter, 72 h; stronger effect = lower value; activity change, negative = inhibition, % at 57.5 µM; 410,000 compounds, 4.5% hits; in the data active means activity change below about -60%; inconclusive means no clear call, values can overlap the other calls; inactive means above about -39%
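Compounds were evaluated in HFFs infected with an HCMV luciferase reporter virus (MOI 1 PFU/cell). Luciferase in lysates collected 72 h post infection served as the replication measure.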
FMDV antiviral – High Throughput Screening for Foot and Mouth Disease Virus Antivirals | FMDV antiviral cell-based qHTS | Potency, µM (highest dose often 57.9 µM), for inactives: at the highest dose activity change, negative = inhibition, usual class: inhibitors | 410,000 compounds, 1.2% hits; calls by dose curve; tested in HEK293T cells; further: read-out not given here; potency means the concentration at half of the fitted maximal effect; nearly all actives have a fitted effect of over 45% in size
HCV inhibitor – qHTS Assay for Inhibitors of Hepatitis C Virus (HCV); Huh7.5.1 HCVcc-Cre infection, luciferase reporter, 44 h; Potency, µM (top dose mostly 41.8 µM), without a hit: at the top dose activity change, negative = inhibition, actives largely listed as inhibitors; 340,000 compounds, 3.4% hits; AID 651820, 2012; further: potency means the concentration at half of the fitted maximal effect
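Cells seeded at 1,000/well and cultured 4 h, then compounds added followed by HCVcc-Cre virus (~0.5 moi). After 44 h further culture, luciferase substrate was added, plates held 15 min at room temperature, and luminescence read for 15 sec.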
MARV entry inh – qHTS for inhibitors of binding or entry into cells for Marburg Virus. Marburg virus pseudotyped entry inhibition, cell reporter. AID 540276, 2011. Potency, µM (highest dose often 37.8 µM), inactives show at the top dose activity change, negative = inhibition, actives largely listed as inhibitors. 300,000 compounds, 1.8% hits; calls by dose curve; tested in HEK293 cells; further: potency means the concentration at half of the fitted maximal effect
Giardia FBPA inh – qHTS Assay for Inhibitors of Fructose-1,6-bisphosphate Aldolase from Giardia Lamblia; A8B2U2; purified Giardia FBPA; Potency, µM (top dose mostly 59.6 µM), inactives show at the top dose activity, negative = inhibition, most hits filed as inhibitors; 290,000 compounds, 0.71% hits; AID 2451, 2010; further: potency means the concentration at half of the fitted maximal effect; nearly all actives have a fitted effect of over 55% in size
Target sequence (A8B2U2 whole entry, looked up): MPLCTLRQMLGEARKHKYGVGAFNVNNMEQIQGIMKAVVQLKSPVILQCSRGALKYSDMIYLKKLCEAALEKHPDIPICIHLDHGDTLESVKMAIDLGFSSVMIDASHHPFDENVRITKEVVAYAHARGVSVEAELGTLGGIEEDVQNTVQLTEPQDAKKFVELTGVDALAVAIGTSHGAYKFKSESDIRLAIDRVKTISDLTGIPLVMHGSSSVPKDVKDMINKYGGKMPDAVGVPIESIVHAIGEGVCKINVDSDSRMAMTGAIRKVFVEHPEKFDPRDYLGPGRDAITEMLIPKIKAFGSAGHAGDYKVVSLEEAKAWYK
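40 nM FBPA preincubated 10 min at RT with compound (up to 57.5 uM final), then substrate plus GAPDH/TPI/NAD/arsenate coupling and diaphorase/resazurin added. Fluorescence read after 20 min at RT, 525/598 nm.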
The depositor's hits bear a star; ? = inconclusive; / = not tested or not shown; [ ] = dose if it differs, or a comment. Unless noted, the call rests on the fitted dose curve; in most records, active means well fitted curve in the direction sought with a large enough effect; inconclusive means small, poorly fitted or top-dose-only effect, or another doubt; inactive means no such curve, though single readings can be large; an effect the other way counts as inactive or inconclusive. On the % scale 0 is the no-effect control and ±100 the full control effect.

SMILES	Lassa entry inh	HCMV antiviral	FMDV antiviral	HCV inhibitor	MARV entry inh	Giardia FBPA inh
Cc1nn(Cc2ccc(C(=O)NN)o2)c(C)c1Cl	/	22	-19%	13µM*	/	1%
COC(=O)c1sc2cccc(F)c2c1S(=O)(=O)Nc1cc(C)c(Cl)cc1OC	?	10	3%	/	/	/
N#Cc1ccc(CSc2nnc(-c3cccs3)n2-c2ccccc2)cc1	?	-29	?	0.63µM*	?	-1%
CS(=O)(=O)c1ccc2nc(NC(=O)CN3CCC(Cc4ccccc4)CC3)sc2c1	15%[46.1 µM]	-85*	0%	11%	-3%[46.1 µM]	-19%
CCN(c1ccccc1)S(=O)(=O)c1ccc2ccccc2c1	8%	-20	20%	5.6µM*	-24%	7%
C[C@H](NC(=O)OCc1ccccc1)C(=O)OCN1C(=O)c2ccccc2C1=O	/	/	/	/	-6%	/
Cc1cc(C)nc(N/N=C2/CCCC/C2=C\c2ccccc2)n1	/	-113*	-22%	?	?	0%
CCN(CC)c1ccc(/C=N/NC(=S)NCc2ccccc2)cc1	?	-5	-17%	-11%	?	2%
O=C(Nc1nnc2n1CCS2)c1cc(C(F)(F)F)cc(C(F)(F)F)c1	?	22	-26%	/	/	/
Cc1cc(CNC(=O)c2cnn(-c3nccc(-c4ccc5c(c4)OCO5)n3)c2C2CC2)on1	/	/	30%	/	/	/
COC(=O)c1c(C(=O)OC)c2c3cc(OC)c(OC)cc3cc([Si](C)(C)C)n2c1C(=O)OC	/	/	/	/	24%[14.2 µM]	/
CN(C)S(=O)(=O)c1ccc(NC(=O)CSc2ncnc3ccccc23)cc1	2%	31	0%	4%	9%	6%
COc1cc(CNCc2ccccn2)ccc1OCc1ccccc1Cl	-18%	-67*	?	?	?	22%
Nc1ncnc2c1ncn2C1OC(CO)C(O)C1N (centres undefined)	/	-6	0%	6%	/	4%
S=c1[nH]nc(-c2ccncc2)n1/N=C/C(Cl)=C\c1ccccc1	/	-87*	-11%	-13%	/	14%
CN=c1scc(-c2ccco2)n1/N=C/c1ccc(O)c(O)c1	?	68	14µM*	2.5µM*	?	?
Cc1oc(-c2ccccc2NC(=O)c2ccccc2)nc1CNC(=O)c1cccc(-n2cccn2)c1	/	/	1%	/	/	/
COc1ccc(C(=O)Oc2c(Sc3ccc(C)cc3)c(C)nn2C(C)(C)C)c(OC)c1	?	-5	?	/	?	/
COc1ccc(Cl)cc1-c1noc([C@@H]2O[C@H](CO)[C@H](O)[C@H](O)[C@H]2O)n1	/	-73*	-25%	/	/	/
CCCC(=O)Nc1ccc(C(=O)N/N=C/c2ccc([N+](=O)[O-])o2)cc1	?	-95*	?	?	12µM*	-8%
Cc1ccc(NC(=S)NC(=O)c2c(-c3ccccc3Cl)noc2C)cc1	0%	-33	-15%	-10%	22%	/
CN(C)c1ccc(/C=N/NC(=O)c2ccccn2)cc1	?	106	-79%	-8%	?	-22%
COC(=O)CCN(c1ccccc1)C(CNS(=O)(=O)c1ccccc1)c1ccccc1 (centres undefined)	?	-10	-24%	/	?	/
O=C(Nc1cc(S(=O)(=O)N2CCCCC2)ccc1Cl)c1ccccc1NS(=O)(=O)c1ccc(F)cc1	3.5µM*	/	-3%	10µM*	?	1%
Cc1sc(N)nc1-c1ccc(Oc2ccccc2)cc1	/	21	53%	14µM*	/	6%
SMILES	Lassa entry inh	HCMV antiviral	FMDV antiviral	HCV inhibitor	MARV entry inh	Giardia FBPA inh
COc1cc(/C=C\C(=O)N2CCC=CC2=O)cc(OC)c1OC	/	/	/	/	/	3%[21.7 µM]
CCCn1nnc(NC(=O)/C=C/c2ccccc2)n1	-23%	31	41%	-2%	25%[46.1 µM]	-3%
Cc1ccc(C(=O)NC(=S)NNC(=O)c2ccccc2O)cc1	-27%	-81*	9%	?	?	?
Nc1nc(-c2ccc(Cl)cc2)c(N=Nc2ccc(S(=O)(=O)N3CCOCC3)cc2)s1	4%	-28	?	11µM*	?	2%
Cc1nc2ncnn2c(C)c1CCC(=O)NCc1ccccc1Cl	-5%[46.1 µM]	14	10%	/	7%[46.1 µM]	/
Cc1ccccc1S(=O)Cc1ccc(C(=O)N2CCN(c3cccc(C)c3C)CC2)o1 (centres undefined)	?	-84*	-25%	/	/	/
O=C(COC(=O)CCc1c[nH]c2ccccc12)Nc1ccccc1C(F)(F)F	/	-94*	-17%	-18%	/	/
CCOc1ccc(S(=O)(=O)N2CCCCC2)cc1NC(=O)Cc1cc(OC)c(OC)c(OC)c1	/	-88*	-24%	/	/	/
COC(=O)[C@]1(C#N)CC(=O)N([C@H](c2ccccc2)[C@H](O)c2ccccc2)[C@@H]1c1ccccc1	/	-10	/	/	/	/
O=C(Nc1ccccc1Cl)c1cnccn1	20%	0	9%	5%	?	2%
Cc1ccc(-c2nc(P(=O)(c3ccccc3)c3ccccc3)c(N3CCOCC3)o2)cc1	?	-7	-26%	?	10µM*	1%
COc1ccc(-c2cc(=O)oc3c4c(ccc23)OCN(Cc2cccc(OC)c2)C4)cc1	6%[46.1 µM]	-24	-18%	/	-23%[46.1 µM]	/
CCOC(=O)C1(CCOc2ccccc2)CCN(Cc2cccc3c2OCO3)CC1	?	-38	?	10µM*	?	0%
Cc1sc2ncnc(N3CCC(C(=O)Nc4cc(Cl)ccc4Cl)CC3)c2c1C	-8%	-20	-20%	?	1%	/
O=C(CSc1nc(=O)n(CCN2CCOCC2)c2c1CCC2)Nc1ccc(OC(F)(F)F)cc1	-6%	-60*	?	?	-24%[46.1 µM]	/
O=C1OC(c2ccccc2)/C(=C(/O)c2ccccc2)C1=O (centres undefined)	7%	11	-19%	7%	18%	6%
COc1ccccc1NC(=S)N(CCN1CCOCC1)Cc1ccccc1F	?	-61*	-4%	9%	?	0%
